From ChEMBL document CHEMBL1157539, “Thousands of chemical starting points for antimalarial lead identification” (Nature, 2010)

tested on: Plasmodium falciparum; assay: GSK_TCMDC: Inhibition of Plasmodium falciparum 3D7 in whole red blood cells, using parasite LDH activity as an index of growth. Test compounds present at 2uM; format: functional

SMILES | Inhibition
COc1cc(NC(=O)Nc2cc(C)nc3ccccc23)cc(OC)c1 | 100%
Cc1cc(C(F)(F)F)n2nc(C(=O)N(Cc3cncn3Cc3cccc(F)c3)CC3CC3)cc2n1 | 100%
O=C(Nc1cccc(CN2CCCN(Cc3ccc(O)cc3)CC2)c1)c1cccc(F)c1.O=C(O)C(F)(F)F | 92%

tested on: Plasmodium falciparum; assay: GSK_TCMDC: Inhibition of Plasmodium falciparum Dd2 in whole red blood cells, using parasite LDH activity as an index of growth. Test compounds present at 2uM; format: functional

SMILES | Inhibition
CC(=O)Nc1nc(C(=O)Nc2ccc(-c3ccc(-c4nc5ccccc5[nH]4)cc3)cc2)cs1 | 53%
CCOc1cc(Cc2cnc(N)nc2N)cc(OCC)c1OCCCCC(=O)OC | 0%
CCN(CC)Cc1cc(Nc2ccnc3cc(Cl)ccc23)ccc1O.Cl.Cl.Cl | 99%
Cc1[nH]c(C)c(-c2ccc(-c3cccc(C(F)(F)F)c3)nc2)c(=O)c1Br | 96%
Cl.OC(c1ccccc1)C1CN(CCC2CC3CCC2C3)CCC1(O)c1ccccc1 (stereo not drawn) | 99%
Cc1cccc2nc(-c3ccc(-c4ccc(CN5CCCCC5)cc4)cc3)[nH]c12.O=C(O)C(F)(F)F | 99%
COCCNC(=O)C(CNC(=O)c1ccc2c(c1)OCO2)NC(=O)c1ccc(-c2ccccc2)cc1 (stereo not drawn) | 3%
Br.Oc1ccccc1CCNC1CCc2ccccc2C1 (stereo not drawn) | 95%
Cc1cccc2nc(-c3ccc(-c4cccc(CNCCCNS(C)(=O)=O)c4)s3)[nH]c12.O=C(O)C(F)(F)F | 19%
O=C(Nc1cccc(-c2cccc(-c3nc4ccccc4[nH]3)c2)c1)Nc1ccc2c(c1)OCO2 | 57%
Cc1ccc2[nH]c(C)cc(=NN=Cc3ccccc3Cl)c2c1 | 62%
Cl.NC(=O)c1cnc2cc(-c3ccoc3)ccc2c1Nc1ccc(NC(=O)Nc2ccccc2Cl)cc1 | 76%
Nc1ncc(-c2cn[nH]c2)cc1-c1nc2ccc(Cl)cc2[nH]1 | 100%
CCn1ccc2c(N3CCCS3(=O)=O)cc(C(=O)N[C@@H](Cc3ccccc3)[C@H](O)CNC3CCCCC3)cc21 | 98%
COc1c(C2CCN(CCCCNC(=O)c3ccc(-c4ccc(Cl)cc4)c(OCCN(C)C)c3)CC2)ccc2c1CCCC2 | 86%
Cn1cnc(CCNC(=O)c2ccc(-c3cccc(-c4nc5cc(F)ccc5[nH]4)c3)cc2)c1 | 24%
CCN(CCCN1CCCCC1)c1cc(C)nc(Nc2cccc(OC(F)(F)F)c2)n1.O=C(O)C(F)(F)F | 99%
CC(Nc1ccc2c(c1)CCC2)C(=O)Nc1cc(C(F)(F)F)ccc1N1CCOCC1 (stereo not drawn) | 100%
CN1CCC(NCc2ccc(-c3ccc(Cl)cc3)cc2)CC1 | 43%
CN(C)CCNCc1cccc(-c2ccc3c(Nc4ccc(Oc5ccccc5)cc4)ccnc3c2)c1 | 99%

SMILES | Inhibition
CN(C)c1ccc(-c2csc(C(=O)NC3CCN(CCC(C)(C)C)C3)c2)cc1.O=C(O)C(F)(F)F (stereo not drawn) | 36%
CN(C)CCN(C)Cc1cccc(-c2ccc3c(Nc4cc(O)c(Cl)cc4F)ccnc3c2)c1 | 70%
O=C(/C=C/c1ccc(Cl)c(Cl)c1)NCCCCCN1CCC(C(=O)Nc2ccc3c(c2)OCO3)CC1 | 0%
Cc1cc(=O)c(-c2ccc(OCc3ccc(OC(F)(F)F)cc3)cc2)c(C)[nH]1 | 92%
Cc1ccc(C2=NNC3(S2)C(=O)N(C)c2ccccc23)cc1 (stereo not drawn) | 12%
CS(=O)(=O)O.FC(F)(F)COc1c(CCNCCCCNCCc2ccc3ccccc3c2OCC(F)(F)F)ccc2ccccc12 | 97%
COc1cc(F)c2ncc(Cl)c([C@@H](O)CN3CCC(NCc4ccc5c(n4)NC(=O)CO5)CC3)c2c1.Cl | 100%
CCCCCN1CCCCC(NS(=O)(=O)c2ccc(C(=O)Nc3cccc(C(F)(F)F)c3)cc2)C1.O=C(O)C(F)(F)F (stereo not drawn) | 2%
CCCCCCn1c(Sc2ccc(C#N)c([N+](=O)[O-])c2)nnc1-c1ccc(OC)cc1 | 51%
CCOc1cc(C(C)C)ccc1N1CCN(CCCCNC(=O)c2ccc(NC(=O)c3ccc(Cl)cc3)cc2)CC1 | 97%
COc1ccc(Br)cc1C1Nc2ccc3ccccc3c2C2=C1C(=O)CC(c1ccccc1)C2 (stereo not drawn) | 96%
Cc1nc2ccc(-c3ccc(OC(F)(F)F)cc3)cc2c(O)c1C#N | 97%
COc1ccc2c(c1)S(=O)(=O)N=C(N1CCCC1c1ccc(Cl)c(Cl)c1)N2C.O=C(O)C(F)(F)F (stereo not drawn) | 19%
CC(=O)Nc1ccc(C(=O)NC2CCN(c3ccnc4cc(Cl)ccc34)CC2)cc1.O=C(O)C(F)(F)F | 99%
C#CCN(Cc1cc2c(=O)[nH]c(N)nc2cc1C)c1ccc(C(=O)N[C@@H](CCC(=O)O)C(=O)O)cc1 | 74%
CCN(CC)CCNc1nccc(N(C)c2ccc(NC(=O)Nc3cc(C(F)(F)F)ccc3F)cc2)n1.O=C(O)C(F)(F)F | 25%
Cc1cccc(Cl)c1S(=O)(=O)Nc1cccc(CCN2CCC(N3CCCCC3)CC2)c1 | 18%
COc1cc(NC(=O)Nc2cc(C)nc3ccccc23)cc(OC)c1 | 57%
Cc1cc(C(F)(F)F)n2nc(C(=O)N(Cc3cncn3Cc3cccc(F)c3)CC3CC3)cc2n1 | 92%
O=C(Nc1cccc(CN2CCCN(Cc3ccc(O)cc3)CC2)c1)c1cccc(F)c1.O=C(O)C(F)(F)F | 4%
